The values that follow come from PubChem BioAssay (NCATS).

Structures are written as SMILES. Records with an inconclusive call do not appear. Calls of active or inactive are those of the source. Calls come from the whole dose curve; as a rule, active = well fitted cell-killing curve with a large enough effect; inconclusive = small, poorly fitted or top-dose-only effect, or effect the other way; inactive = no such curve, though single readings can be large or run the other way. Starred links: 1 amine or outer side, 2 acyl side, 3 side chain; linkers in the order of their positions; H or OH if unused. Positions of bridges follow the written chain, without caps; N, C: chain ends. Non-standard residues stand in square brackets, D forms with d. Residues, ends and D or L forms follow the SMILES beside them. Chains are numbered I, II in the order given. Actinocin(9to1) = Cc1c2oc3c(C)ccc(C(=O)[*:1])c3nc-2c(C(=O)[*:2])c(N)c1=O; NMeV = CN[CH](C(=O)O)C(C)C; Sar = CNCC(=O)O
Potency is the fitted concentration of half-maximal effect.

A short description of the assay: Quantitative High-Throughput drug screen in 47 multiple myeloma cell lines against the NCATS MIPE library collection: KMS27_JCRB cell viability assay (AID 1918970). Note: nearly all actives have a fitted effect of over 30% in size. The following applies: KMS27 myeloma cells, CellTiter-Glo ATP viability, 48 h; viability (% of DMSO): at 45.8 µM (top of the series). From the text:
PI: Beverly A. Mock Ph.D.
Laboratory of Cancer Biology and Genetics,
Center for Cancer Research, National Cancer Institute,
National Institute of Health, Bethesda, Maryland
Drug resistance and disease progression are common in multiple myeloma (MM) patients, underscoring the need for new therapeutic combinations. […] We hypothesized that effective combinations would reduce MYC expression and enhance p16 activity. […] These preclinical data identify potentially useful drug combinations for evaluation in drug-resistant MM and reveal potential mechanisms of combined drug sensitivity.
Described herein is the primary MIPE qHTS used to cherrypick compounds. Validated compounds were then further tested for potential synergistic activiy.
[1] Peat TJ, Gaikwad SM, Dubois W, Gyabaah-Kessie N, Zhang S, Gorjifard S, Phyo Z, Andres M, Hughitt VK, Simpson RM, Miller MA, Girvin AT, Taylor A, Williams D, D'Antonio N, Zhang Y, Rajagopalan A, Flietner E, Wilson K, Zhang X, Shinn P, Klumpp-Thomas C, McKnight C, Itkin Z, Chen L, Kazandijian D, Zhang J, Michalowski AM, Simmons JK, Keats J, Thomas CJ, Mock BA. Drug combinations identified by high-throughput screening promote cell cycle transition and upregulate Smad pathways in myeloma. […] Epub 2023 Jun 24. PMID: 37356470; PMCID: PMC10408729.
SEQUENCE No. (e.g., 1, 2, 3, etc.); […] (e.g., Cells, Incubation, Reagent, etc.); VALUE and DESCRIPTION.
1; Cells; 5 uL; white, solid bottom 1536-well Greiner assay plate.
2; Compounds; 23 nL; Kalypsis pin tool (Wako USA) equipped with a 1536-well pin head to transfer to the assay plates.
3; Incubation; 48 hours; 37C incubation.
4; Reagent;5uL; CellTiter Glo (Promega).
5; Detector; 425V; Luminescence; Viewlux PerkinElmer.
NOTES (numbers refer to Sequence numbers above)
1. The cell-based screening methods employed in this study were like those previously published. Briefly, the corresponding myeloma cell lines were screened in 1,536-well plates with 500 cells, 5-uL per well for inhibition of cell viability (assessed by measuring ATP levels with CellTiterGlo).
2. NCATS MIPE 4.0 library of approved and investigational drugs were added using the Kalypsis pin tool. Wells treated with DMSO only for 100% viability and media only wells for 0% viability were used as controls.
3. The assay plates were covered and incubated for 48 hours in a 37C, 5% CO2 incubator with controlled humidity.
4. After 48 hours, CellTilter-GloTM luminescent substrate mix (Promega) reagent was added to the assay plate and plates we incubated for 5 min at room temperature.
5. Signal was measured as median relative luminescence units on a ViewLux (PerkinElmer) multiplate reader.
[1] Heske CM, Davis MI, Baumgart JT, Wilson K, Gormally MV, Chen L, Zhang X, Ceribelli M, Duveau DY, Guha R, Ferrer M, Arnaldez FI, Ji J, Tran HL, Zhang Y, Mendoza A, Helman LJ, Thomas CJ. Matrix Screen Identifies Synergistic Combination of PARP Inhibitors and Nicotinamide Phosphoribosyltransferase (NAMPT) Inhibitors in Ewing Sarcoma. Clin Cancer Res. 2017 Dec 1;23(23):7301-7311. doi: 10.1158/1078-0432.CCR-17-1121. Epub 2017 Sep 12. PMID: 28899971; PMCID: PMC6636827.
In general terms: In ATP-based viability assays light output follows the ATP content of the culture.
Regarding `CCn1c(=O)c2c(nc(C=Cc3ccc(OC)c(OC)c3)n2C)n(CC)c1=O`, the Potency was 11800 nM (active). For `COc1cc(C[C@@H](CO)[C@H](CO)Cc2ccc(O)c(OC)c2)ccc1O`, the Potency was 2960 nM (active). The figure for `COc1cc(CCc2cc(NC(=O)c3ccc(N4C[C@@H](C)N[C@@H](C)C4)cc3)n[nH]2)cc(OC)c1` is 18700 nM (active); for `COc1cc(O)c2c(c1)C1OC1C[C@H](O)[C@H](O)C(=O)C=CC[C@H](C)OC2=O` (stereo not given in full) it is 7430 nM (active). The value for `CC(C)N1[N]C(=C2C=c3cc(O)ccc3=N2)c2c(N)ncnc21` was 209 nM (active); that for `O=C(CCCCCCC(=O)Nc1cccnc1)NO` was 7430 nM (active). The value for `O=C(c1ccc(F)cc1)N1CCC[C@H](c2nc(-c3ccc(F)cc3)no2)C1` was “inactive”; that for `COc1cc(OC)cc(-c2ccc3ncc4ccc(=O)n(-c5ccc(N6CCNCC6)c(C(F)(F)F)c5)c4c3c2)c1` was 1660 nM (active); that for `COc1cc([C@@H]2c3cc4c(cc3[C@@H](O[C@@H]3O[C@@H]5CO[C@@H](c6cccs6)O[C@@H]5[C@H](O)[C@@H]3O)[C@H]3COC(=O)[C@H]23)OCO4)cc(OC)c1O` was 132 nM (active). For the compound `NC(=O)Nc1sc(-c2ccc(F)cc2)cc1C(N)=O`, the Potency was 166 nM (active). The value for `CCOC(=O)C1=C(C)NC(=S)NC1c1cccc(O)c1` (stereo not given) was 46.9 nM (active).

For `COc1ccc(CCC(=O)c2c(O)cc(O[C@@H]3O[C@H](CO)[C@@H](O)[C@H](O)[C@@H]3O[C@@H]3O[C@@H](C)[C@H](O)[C@@H](O)[C@@H]3O)cc2O)cc1O`, the Potency result is “inactive”. The entry for `CC(=O)O[C@H]1C[C@@H]2CC[C@H]3[C@H]4C[C@H]([N+]5(C)CCCCC5)[C@@H](OC(C)=O)[C@@]4(C)CC[C@@H]3[C@@]2(C)C[C@H]1N1CCCCC1` is “inactive”; for `Cc1cc(O)c2c(c1)C(=O)c1cccc(O)c1C2=O` it is “inactive”. With `CCCCCCCCCCCCc1ccc(S(=O)(=O)Nc2nncs2)cc1`, the Potency entry was “inactive”. As for `CC(C)(C)c1nc2c3cc[nH]c(=O)c3c3cc(F)ccc3c2[nH]1`, the Potency entry was “inactive”.

`Cc1c2oc3c(C)ccc(C(=O)NC4C(=O)NC(C(C)C)C(=O)N5CCCC5C(=O)N(C)CC(=O)N(C)C(C(C)C)C(=O)OC4C)c3nc-2c(C(=O)NC2C(=O)NC(C(C)C)C(=O)N3CCCC3C(=O)N(C)CC(=O)N(C)C(C(C)C)C(=O)OC2C)c(N)c1=O` (stereo not given) (I: TVP[Sar][NMeV] / II: TVP[Sar][NMeV]; ester I:1-I:C, II:1-II:C; linker I:N-II:N via Actinocin(9to1); configuration not given here): the Potency entry is “inactive”. The entry for `CCCCOc1ccc(C(=O)Nc2ccc(F)cc2F)cc1` is “inactive”; for `Oc1ccc(-c2ccc(-c3cc(Nc4cccc(CNC5CC5)c4)n[nH]3)cc2)c(O)c1` it is 743 nM (active); for `OC[C@H]1OC(O)C[C@@H](O)[C@H]1O` (stereo not given in full) it is “inactive”.

For `CC(=O)O[C@]1(C(C)=O)CC[C@H]2[C@@H]3C=C(C)C4=CC(=O)CC[C@]4(C)[C@@H]3CC[C@@]21C`, the Potency was 9350 nM (active).

With `O=C(Nc1nnc(-c2ccco2)o1)c1cc(-c2ccccc2)nc2ccccc12`, the Potency was 16600 nM (active). The figure for `CN[C@@H]1C[C@H]2O[C@@](C)([C@H]1OC)n1c3ccccc3c3c4c(c5c6ccccc6n2c5c31)C(=O)N[C@H]4O` is 148 nM (active); for `N#Cc1c(NC(=O)c2cccc3ccccc23)sc2c1CCCC2` it is 20.9 nM (active).

With `COc1ccnc2[nH]cc(C(=O)C(=O)N3CCN(C(=O)c4ccccc4)C[C@@H]3C)c12`, the Potency entry is “inactive”. `CCC(C=C[C@@H]1OC(=O)C=C[C@H]1C)=C[C@H](C)CC=CC(C)=C[C@@H](C)C(=O)[C@@H](C)[C@H](O)[C@@H](C)CC(C)=CC(=O)O`: the Potency was 9.8 nM (active). The value for `CC(C)(C)[C@H](NC(=O)c1ccc(N)c(Cl)c1)C(=O)N1CCC[C@@H]1C(=O)N[C@H](C#N)CC(=O)O` was 1050 nM (active). The value for `CCCCCCCCc1ccc(CCC(N)(CO)CO)cc1` was 6620 nM (active); that for `N#CC(=Cc1ccc(O)c(O)c1)C(=O)NCc1ccccc1` was 833 nM (active); that for `Cn1cc(-c2cnn3c(N)c(Br)c([C@H]4CCCNC4)nc23)cn1` was 1480 nM (active). The value for `Cc1cc(C(=O)NOCCO)c(Nc2ccc(I)cc2F)n(C)c1=O` was 2.6 nM (active); that for `O=C(O)C(=O)Nc1cccc(C2=NN=N[N]2)c1` was “inactive”. On to `CC(=O)N[C@@H]1[C@H](O[C@@H]2c3ccc(c(Cl)c3)Oc3cc4cc(c3O[C@H]3O[C@H](CO)[C@@H](O)[C@H](O)[C@H]3NC(=O)CCCCCCCC(C)C)Oc3ccc(cc3Cl)C[C@H]3NC(=O)[C@H](N)c5ccc(O)c(c5)Oc5cc(O)cc(c5)[C@H](NC3=O)C(=O)N[C@H]4C(=O)N[C@H]3C(=O)N[C@@H]2C(=O)N[C@@H](C(=O)O)c2cc(O)cc(O[C@H]4O[C@H](CO)[C@@H](O)[C@H](O)[C@H]4O)c2-c2cc3ccc2O)O[C@H](CO)[C@@H](O)[C@@H]1O`, for which the Potency result is “inactive”. The value for `CC(=O)N1CCN(c2ccc(OCc3nn(C)c(C)c3-c3cccc4c(CCCOc5cccc6ccccc56)c(C(=O)O)n(Cc5cccnc5)c34)cc2)CC1` was 74.3 nM (active). In the case of `CCc1ccc(C(=O)Nc2cc(CN3CCN(C)CC3)cc(C(F)(F)F)c2)cc1C#Cc1cnc2ccnn2c1`, the Potency was 5900 nM (active).

Consider `Nc1ccn(C[C@@H](CO)OCP(=O)(O)O)c(=O)n1`, for which the Potency entry was “inactive”. The value for `CC1=C(C(=O)Nc2cc3cn[nH]c3cc2F)C(c2ccc(Cl)cc2F)N=C(c2ccnc(Cl)c2)N1` (stereo not given) was 29600 nM (active); that for `C#C[C@]1(O)CC[C@@H]2[C@@H]3CCC4=CC(=O)CC[C@@H]4[C@H]3CC[C@@]21CC` was “inactive”; that for `C[C@H](NCc1ccc2c(c1)nc(NC(=O)c1ccc(-c3cn[nH]c3)s1)n2CCc1ccccc1)C(C)(C)C` was 418 nM (active). Take `C[C@@H](Cc1cc2c(c(C(N)=O)c1)N(CCCO)CC2)NCCOc1ccccc1OCC(F)(F)F`: the Potency entry was “inactive”.
